{
  "source": "ChEMBL document CHEMBL4513146",
  "about": "“CO-ADD screening of Karazin Kharkiv National University (Ukraine) compounds”",
  "note": "Potency and affinity values are given separately.",
  "data": [
    {"test_system": "Klebsiella pneumoniae", "details": "Concentration 32 ug.mL-1;; ASSAY_TEST Inhibition of Bacterial Growth; detection method Absorption (OD600); MEDIA CAMHB; plate type 384well; NBS; CORNING #3640; time 18 hr", "units": {"Inhibition": "%"}, "values": [
      {"smiles": "O=C(Cn1nc2c3cc(-c4ccc(F)cc4)nn3ccn2c1=O)Nc1ccc(Br)cc1", "Inhibition": 2.07},
      {"smiles": "CCCCn1c(=O)c2sccc2n2c(=O)n(CC(=O)N(C)c3ccccc3)nc12", "Inhibition": -1.65},
      {"smiles": "Cc1ccc(-c2ccc3nn(Cc4ccc5c(c4)OCO5)c(=O)n3n2)cc1C", "Inhibition": 2.14},
      {"smiles": "COc1ccc(CNC(=O)Cn2nc3c(N4CCN(c5ccccc5)CC4)nccn3c2=O)cc1", "Inhibition": 14.33},
      {"smiles": "COc1cccc(NC(=O)Cn2nc3ccc(-c4ccc(Cl)cc4)nn3c2=O)c1", "Inhibition": 5.27},
      {"smiles": "COc1ccc(NC(=O)Cn2nc3ccc(SC(C)C)nn3c2=O)cc1OC", "Inhibition": 9.91},
      {"smiles": "COc1ccc(NC(=O)c2ccc3nn(CC(=O)Nc4ccc5c(c4)OCCO5)c(=O)n3c2)cc1", "Inhibition": 2.24},
      {"smiles": "CCCCn1c(=O)c2sccc2n2c(=O)n(CC(=O)N3CCCC(C(=O)OCC)C3)nc12", "note": "(stereo unspecified)", "Inhibition": -2.03},
      {"smiles": "COc1ccccc1NC(=O)Cn1nc2c(Sc3ccccc3)nccn2c1=O", "Inhibition": -2.04},
      {"smiles": "Cc1cc(C)c(NC(=O)Cn2nc3c4c5c(sc4ncn3c2=O)CCCC5)c(C)c1", "Inhibition": 7.2},
      {"smiles": "O=C(CSc1nnc2c(=O)n(Cc3ccc(F)cc3)ccn12)NC1CCCC1", "Inhibition": 8.75},
      {"smiles": "Cc1ccc(Cl)cc1NC(=O)CSc1nc2ccccc2n2c(C)nnc12", "Inhibition": 2.82},
      {"smiles": "COC(=O)c1ccc(NC(=O)Cn2nc3c4cc(-c5ccc(Cl)cc5)nn4ccn3c2=O)cc1", "Inhibition": 10.1},
      {"smiles": "Cc1ccc(NC(=O)Cn2nc3c(SCc4ccc(Cl)cc4)nccn3c2=O)c(C)c1", "Inhibition": 13.7},
      {"smiles": "Cc1ccc(-c2cc3c4nn(CC(=O)Nc5ccccc5Cl)c(=O)n4ccn3n2)cc1", "Inhibition": 2.6},
      {"smiles": "COc1ccc(NC(=O)C(C)Sc2nnc3c(=O)n(-c4ccc(C)c(C)c4)ccn23)cc1", "note": "(stereo unspecified)", "Inhibition": 12.32},
      {"smiles": "CC(C)n1c(=O)c2ccc(C(=O)NC3CCCC3)cc2n2c(=O)n(Cc3cccc(C(F)(F)F)c3)nc12", "Inhibition": 13.79},
      {"smiles": "Cc1ccc(C)c(S(=O)(=O)Nc2ccc3nncn3n2)c1", "Inhibition": 4.11},
      {"smiles": "COc1ccc(CNC(=O)Cn2nc3c(SCc4ccc(Cl)cc4)nccn3c2=O)cc1", "Inhibition": 2.51},
      {"smiles": "O=C(CSc1nnc2c(=O)n(-c3ccccc3)ccn12)Nc1ccc(Br)cc1F", "Inhibition": 1.03},
      {"smiles": "Cc1nnc2c(=O)n(CC(=O)Nc3ccc(C(C)C)cc3)c3ccccc3n12", "Inhibition": 15.67},
      {"smiles": "COc1ccc(-c2cc3c4nn(CC(=O)Nc5ccccc5Cl)c(=O)n4ccn3n2)cc1", "Inhibition": 4.39},
      {"smiles": "COc1ccc(CCn2c(=O)c3sccc3n3c(=O)n(Cc4ccccc4Cl)nc23)cc1OC", "Inhibition": 5.53},
      {"smiles": "O=C(Cn1nc2ccc(SC3CCCCC3)nn2c1=O)Nc1ccc2c(c1)OCO2", "Inhibition": -18.44},
      {"smiles": "O=S(=O)(c1ccc2nncn2c1)N(Cc1ccc(Cl)cc1)c1ccc2c(c1)OCO2", "Inhibition": 8.29},
      {"smiles": "O=C(Cn1nc2c(Sc3ccccc3)nccn2c1=O)Nc1ccc2c(c1)OCCO2", "Inhibition": 12.02}
    ]}
  ]
}
